# Screening results deposited in PubChem by National Center for Advancing Translational Sciences (NCATS).
# Vif-APOBEC3G blk: inhibitors of Vif-APOBEC3G interaction; HeLa A3G-eYFP + Vif (tagged APOBEC3G with the HIV-1 protein that degrades it), YFP fluorescence, overnight; Potency, µM (doses to about 46.1 µM), inactives show at the top dose activity, negative = active, usual class: inhibitors; hit rate 0.076% among 410,000; AID 602310; note: potency is the fitted concentration of half-maximal effect; % is set by controls: 0 for no effect and ±100 for the full control effect; nearly all actives have a fitted effect of over 60% in size
# Target sequence (Q9HC16 whole entry, looked up): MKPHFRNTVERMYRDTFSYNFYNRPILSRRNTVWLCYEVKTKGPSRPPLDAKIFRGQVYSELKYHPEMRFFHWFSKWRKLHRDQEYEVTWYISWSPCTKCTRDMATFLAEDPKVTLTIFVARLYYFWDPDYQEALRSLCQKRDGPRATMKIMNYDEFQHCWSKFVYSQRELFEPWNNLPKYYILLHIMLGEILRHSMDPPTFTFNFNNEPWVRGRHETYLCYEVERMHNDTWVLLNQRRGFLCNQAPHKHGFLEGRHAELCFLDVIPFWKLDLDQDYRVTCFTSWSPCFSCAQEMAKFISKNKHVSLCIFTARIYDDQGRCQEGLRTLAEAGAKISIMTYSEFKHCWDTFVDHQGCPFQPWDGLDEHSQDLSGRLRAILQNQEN
#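 Read-out is eYFP fluorescence (Ex 488/Em 500-530) from Vif-expressing HeLa A3G-eYFP cells; more signal means A3G escaped Vif-mediated degradation. Cells plated overnight, compound pinned in, incubated overnight at 37 deg C.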
# Giardia killer: Giardia lamblia killing; Giardia lamblia trophozoite viability; activity change, % at 7.66 µM, hits read low; hit rate 0.15% among 340,000; AID 540267; in the data active = activity change below about -80%; inconclusive = between about -30% and that limit;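 note: parasites exposed to compound for two days anaerobically before the ATP read; % is set by controls: 0 for no effect and ±100 for the full control effect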
#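 Giardia trophozoites, 100 cells per well, were exposed to compounds for 48 hrs at 37 deg C under anaerobic conditions; viability was then read as ATP content by bioluminescence after 15-30 min at room temperature.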
# IL-1B inflam inh: inflammasome signaling inhibition, IL-1 beta readout; THP-1 LPS/ATP IL-1B secretion, AlphaLISA, 16 h; active compounds read low; activity change, % at 57.5 µM; hit rate 4.7% among 360,000; AID 743279; in the data active = activity change below about -50%; inconclusive = mostly about -30% to -49%; note: % is set by controls: 0 for no effect and ±100 for the full control effect
#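 THP-1 cells pretreated 1 hr with compounds (up to 57.5 uM final), then stimulated with LPS (250 ng/mL final) plus ATP (1.25 mM final); secreted IL-1B measured by AlphaLISA after 16 hr, decreased signal indicating inhibition.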
# SW480 rerep: induces DNA re-replication in SW480 colon adenocarcinoma cells. SW480 DNA re-replication, Hoechst DNA content imaging, 48 h. Potency, µM (highest dose often 46.1 µM), for the others: at the highest dose re-replication activation, usual class: activators. hit rate 1.8% among 340,000. AID 624297; note: potency is the fitted concentration of half-maximal effect; % of control where 0% means no effect; nearly all actives have a fitted effect of over 55% in size
#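 250 cells/well; 23 nL cpd via pin tool; 48 hr, 37 C, 5% CO2; Hoechst 40 min; imager read of total nuclear intensity, ex 405/em 500-530 nm.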
# MCF10A rerep: induces DNA re-replication in MCF 10a normal breast cells; MCF 10A DNA re-replication, Hoechst nuclear intensity, 48 h; Potency, µM (doses to about 46.1 µM), for inactives: at the highest dose activity, positive = re-replication, hits mostly activators; hit rate 2.9% among 350,000; AID 624296; note: potency is the fitted concentration of half-maximal effect; % of control where 0% means no effect; nearly all actives have a fitted effect of over 50% in size
# Vif-APOBEC3F blk: blocks the Vif interaction with APOBEC3F | HeLa A3F-eYFP + Vif (tagged APOBEC3F with the HIV-1 protein that degrades it), YFP fluorescence increase | Potency, µM (doses to about 46.1 µM), inactives show at the highest dose activity, negative = active | hit rate 0.2% among 390,000 | AID 602313; note: potency is the fitted concentration of half-maximal effect; % of control where 0% means no effect; nearly all actives have a fitted effect of over 65% in size
#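 HeLa cells stably expressing Vif plus C-terminally eYFP-tagged A3F were seeded, incubated overnight at 37 deg C, dosed with compound, incubated overnight again at 37 deg C. Yellow fluorescence (Ex 488/Em 500-530) reported blocked Vif-mediated A3F-eYFP degradation.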
# Active calls of the source: *; ? = inconclusive; · = no result given; [ ] = remark or other dose. Shown are actives, neighbours in structure and some others; about 6.9% of the full set was active somewhere. Unless noted, calls come from the whole dose curve; as a rule, active = well fitted curve in the direction sought with a large enough effect; inconclusive = small, poorly fitted or top-dose-only effect, or another doubt; inactive = no such curve, though single readings can be large; an effect the other way counts as inactive or inconclusive.
SMILES,Vif-APOBEC3G blk,Giardia killer,IL-1B inflam inh,SW480 rerep,MCF10A rerep,Vif-APOBEC3F blk
Cc1cc(C)c2nc(N(CCCN(C)C)C(=O)c3ccc4c(c3)CCCC4)sc2c1,-1%,-5,-78*,?,?,?
COc1ccc2nc(C)cc(SCC(=O)N/N=C/c3ccco3)c2c1,-7%,6,-96*,3%,3%,-4%
COc1ccc(-c2nn3c(-c4ccc(C)cc4)nnc3c3ccccc23)cc1,3%,·,·,·,·,4%
O=C(N/N=C/c1ccc(Br)s1)c1cccs1,-18%,-2,10,3%,3%,?
Nc1c(C(=O)NCc2ccco2)c2nc3ccccc3nc2n1CCc1ccccc1,-2%,11,-57*,7.3µM*,1.8µM*,1%
CCOc1ccc(NC(=O)C2CC(=O)N(c3ccc(C(C)C)cc3)C2)cc1 (centres undefined),-2%,·,·,·,·,-1%
Nc1ccc(S(=O)(=O)c2cc(O)c3ccccc3c2O)cc1,?,-10,-112*,2%,?,5%
Cc1ccc(C)c(CN2C(=O)c3ccccc3Sc3ccc(C(=O)NCc4ccco4)cc32)c1,4%,·,·,·,·,-1%
Cc1noc(/C=C/c2cccs2)c1S(=O)(=O)N1CCC(C(=O)NCCCN2CCCC(C)C2)CC1 (centres undefined),6%,-18,-51*,?,15%,-10%
CN1CCC(Nc2ncc3ncnc(Nc4ccc(F)c(Cl)c4)c3n2)CC1,·,·,·,13µM*,3.3µM*,·
N=c1ccn(Cc2ccc(Cl)cc2)cc1,0%,-2,-22,10%,6%,2%
O=C(/C=C/c1ccccc1)Nc1cccc(C(=O)NCCCc2ccccc2)c1,2%,-2,3,?,?,10%
CC#CC#Cc1cccc(=O)o1,-3%,20,-75*,24%,18µM*,-6%
Cc1ccc(OC(=O)c2oc3ccc(F)cc3c2C)c(C)c1,-6%,5,-21,18µM*,?,-1%
CCC(c1nnnn1Cc1ccccc1)N(Cc1ccccc1)Cc1cc2cc(C)ccc2[nH]c1=O (centres undefined),-6%,-3,·,·,·,·
Nc1nc2nc(-c3cccs3)cc(C(F)(F)F)n2n1,-3%,23,-8,?,21µM*,2%
COc1cc2c(C(=O)NCc3ccc4c(c3)OCO4)cn(CC(C)C)c(=O)c2cc1OC,-11%,-3,33,-2%,15µM*,?
COc1ccc(C)cc1NC(=O)c1nnn(Cc2cccc(C(F)(F)F)c2)c1N,-8%,13,12,11%,2.1µM*,-3%
Cc1cc(Cl)ccc1NC(=O)CN1CCC(C(O)(c2ccccc2)c2ccccc2)CC1,0%,15,-61*,?,?,-7%
COc1cc(C2C(=O)N(C3CCC(C)CC3)CC(=O)N2CCc2ccc(Cl)cc2)ccc1OC(C)C (centres undefined),-10%,·,·,·,·,0%
Cn1nccc1NC(=O)Nc1ccccc1,-2%,1,26,-13%,1%,4%
CCOC(=O)c1c(C)c(-c2ccccc2)n(CC(=O)NCc2ccccc2)c1C,0%,·,·,·,·,-7%
Cc1nc2ccn(Cc3ccco3)c(=O)c2cc1C(=O)NCc1ccccc1,-1%,·,·,·,·,0%
Cc1ccccc1C(=O)OCC(=O)N(C)c1c(N)n(Cc2ccccc2)c(=O)[nH]c1=O,2%,29,-4,8%,-1%,5%
CCOc1ccccc1NC(=O)c1cc(C(=O)c2cc(Br)ccc2O)coc1=N,-14%,17,-86*,?,7.3µM*,3%
SMILES,Vif-APOBEC3G blk,Giardia killer,IL-1B inflam inh,SW480 rerep,MCF10A rerep,Vif-APOBEC3F blk
OC(COC(c1ccc(Cl)cc1)c1ccc(Cl)cc1)CN1CCc2ccccc2C1 (centres undefined),?,5,-80*,?,18µM*,-18%
CCOC(=O)c1cnc2c(OC)cccc2c1N1CCN(c2ccccc2OC)CC1,-2%,-1,-97*,-2%,?,12%
O=C(CSc1ncnc2c1nnn2-c1ccc(F)cc1)NCc1ccco1,-16%,-3,-4,-8%,?,-3%
Cc1nc2sc(-c3ccccc3)cc2c(=O)n1-n1cccc1,1%,6,-63*,2%[9.22 µM],-23%,·
C[C@H](CO)N1C[C@H](C)[C@@H](CN(C)C)Oc2c(NS(=O)(=O)c3cn(C)cn3)cccc2C1=O,1%,-14,11,0.92µM*,-9%,-8%
COc1ccc(NC(=O)Cc2ccc(NC(=O)N3CCCCc4ccccc43)cc2)c(OC)c1,-5%,·,·,·,·,-5%
CCCCOc1ccc(C(=O)Nc2onc3c2CCCC3)cc1,-1%,·,·,·,·,4%
COc1ccc(N2CC(NC(=O)NCCC(C)C)CC2=O)cc1 (centres undefined),-5%,22,-65*,1%,1%,2%
CCOC1=C2CN(S(=O)(=O)c3ccc(C)cc3)C(c3ccc(C)cc3)CC2N(S(=O)(=O)c2ccc(C)cc2)C(c2ccccc2)C1 (centres undefined),·,·,16,·,·,·
COc1c(Cl)cc(Cl)cc1C(=O)Nc1cccc(-c2nc3ccccc3o2)c1C,5%,·,·,·,·,-3%
CC(C)C(=O)Nc1ccc2nn(-c3ccc(F)cc3)nc2c1,0%,?,-12,1%,?,7%
COc1ccc(Cl)c(Cn2cnc3c(cnn3C(C)(C)C)c2=O)c1,-2%,·,·,·,·,·
CCOC(=O)c1c(CN2CCN(CC#N)CC2)n(C)c2cc(Br)c(OC)cc12,-6%,-13,-63*,?,?,0%
CC(=O)c1cc(C(=O)c2ccccc2)sc1Nc1ccccc1,-8%,-11,-62*,?,?,4%
COc1cc(OC)cc(C(=O)NCCc2csc(-c3ccc(C(F)(F)F)cc3)n2)c1,-1%,·,·,·,·,3%
COc1cc(-c2nnc3sc(C4CCCCC4)nn23)cc(OC)c1OC,-10%,4,-27,-7%,21µM*,-6%
CCc1nn(CC(=O)NCC(C)c2ccccc2)c(=O)c2cc3c(OC)cccc3n12 (centres undefined),4%,·,·,·,·,-5%
CC(=O)c1ccc(NC(=O)CC2Oc3ccc(C)cc3NC2=O)cc1 (centres undefined),-5%,·,·,·,·,3%
CSc1cccc(-n2cc(-c3ccc4c(c3)OCO4)[nH]c2=O)c1,?,15,-14,21µM*,21µM*,-13%
Cc1ccc(N(CC(=O)NCCSc2ccccc2)S(=O)(=O)c2ccc(F)cc2)cc1,?,·,·,·,·,0%
COc1cc(/C=C/C(=O)NC(=O)c2ccccc2O)ccc1O,-17%,1,-5,-5%,-8%,1%
